Compound activity from PubChem.
HSP90 inh – blocks HSP90-mediated luciferase refolding in reticulocyte lysate; Rabbit reticulocyte lysate, luciferase refolding luminescence, 3 h; AID 1789; inhibition, % at 5.6 µM; 0.91% of 290,000 active;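 active = inhibition above the screen-wide mean plus 3 SD, computed separately per campaign, cut at about 16% in these data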;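 also: inhibitors lower the luminescence because luciferase stays unfolded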
HSF1 inh – HSF1 inhibition; NIH3T3-HGL HSE-luciferase, MG132-induced, luminescence 8 h; active compounds read low; activity change, negative = inhibition, % at 7.5 µM (by protocol); 0.77% of 300,000 active; AID 2098;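 active = more than half of replicate wells show activity change below -50%, luminescence cut by over half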;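 also: luciferase reports HSF-1 transcriptional activity via heat shock element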
HSF1 activator – increases HSF-1 driven luciferase reporter signal. NIH3T3-HGL HSF-1 luciferase reporter, MG132, 8 h; 100% = twice DMSO control signal. activation, % at 9 µM. 1.7% of 300,000 active. AID 504408;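 active = mean replicate activation of at least 50% with a set share of replicates each reaching 50%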
GAA850 FXN act – increases GAA850 frataxin promoter reporter activity. 0.56% of 360,000 active. AID 540364. HEK293 lucGAA850 FXN promoter luciferase reporter, 24 h; percent of 10 µM SAHA response. activation, % at 6 µM;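 active = activation above the average of all compounds screened plus 3 SD, cutoff fixed separately per campaign, cut at about 7.5% in these data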
AHR act – human AHR activation; P35869; AHR-responsive luciferase reporter cells, luminescence; activation, % at 5 µM; 2.5% of 320,000 active; in the data active = activation above about 47%
DAX1 inh – NR0B1 (DAX1) inhibition; P51843; HEK293 Gal4-DAX1 luciferase reporter, luminescence; inhibition, % at 6.75 µM; 0.99% of 340,000 active; AID 504766;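 active = inhibition above the mean over all tested compounds plus 3 SD, cut at about 4.2% in these data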;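 also: inhibition shows as a rise in luminescence from relieved DAX1 repression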
Hits are given with their value; - = inactive; . = no result shown. Compounds with a hit are over-represented: about 5.9% of the library has one in this group of screens.

SMILES	HSP90 inh	HSF1 inh	HSF1 activator	GAA850 FXN act	AHR act	DAX1 inh
Cc1cc2n(n1)C(c1ccc(N(C)C)cc1)Nc1ccccc1-2 (stereo unspecified)	-	-	-	-	82	-
CCOc1ccc(/C=N/NC(=S)NC2CC3C=CC2C3)cc1 (stereo unspecified)	-	-	53	-	-	.
Cc1cccc2cc(CN(Cc3ccco3)C(c3nnnn3CCc3ccccc3)C(C)C)c(=O)[nH]c12 (stereo unspecified)	-	-	198	-	-	-
CCCOC(=O)C1=C(C)N(C)C(=O)NC1c1cc2c(cc1[N+](=O)[O-])OCO2 (stereo unspecified)	-	-	-	-	60	-
CCc1ccc(NC(=O)COc2ccc3c(c2)OCO3)cc1	-	-	-	-	-	-
COc1ccc(CCNC(=O)Nc2cccc([N+](=O)[O-])c2)cc1	-	-	-	-	-	-
N#C/C(=C\c1ccccn1)c1nc2ccccc2s1	-	-	82.7	-	-	-
O=C1OC(Nc2ccc(Cl)cn2)c2ccccc21 (stereo unspecified)	-	-	-	-	-	-
O=c1c(O[C@H]2O[C@@H](CO)[C@H](O)[C@@H](O)[C@@H]2O)c(-c2ccc(O)cc2)oc2cc(O)cc(O)c12	.	.	.	-	-	-
Nc1nc(-c2ccc(F)cc2)cc(C(F)(F)F)n1	-	-	-	-	-	-
CCOc1ccc(NC(=O)C2=NN(c3ccccc3)C(=O)CC2)cc1S(=O)(=O)N1CCCCC1	.	.	.	-	-	-
COc1ccc(-c2oc3ccccc3c(=O)c2OC(=O)c2ccc(C)cc2)cc1	-	-	-	-	-	-
NS(=O)(=O)c1ccc(N/C=C\C(=O)c2ccc(F)cc2)cc1	-	-	73.7	-	-	-
Cc1cc2[nH]c(=O)c(=O)[nH]c2cc1S(=O)(=O)Nc1ccccc1F	-	-	-	-	-	4.6
COc1ccc(/C=N/NC(=O)c2c(C)nnn2-c2nonc2N)cc1OC	-	-	-	-	-	5.8
COc1cc(C2C(C#N)=C(C)NC3=C2C(=O)c2ccccc23)cc(OC)c1OC (stereo unspecified)	-	.	.	-	113	-
c1ccc2c(c1)Cc1cc(CN3CCOCC3)ccc1-2	-	-	56	-	-	-
CN(C)c1ccc(C=C2C(=O)OC(C)(C(C)(C)C)OC2=O)cc1 (stereo unspecified)	-	-	-	-	-	-
COC(=O)C(NC(=O)CNS(=O)(=O)c1ccc(Br)cc1)c1ccccc1 (stereo unspecified)	-	-	54	-	-	-
Brc1ccc(-c2nc(N/N=C/c3cccnc3)c3ccccc3n2)cc1	-	-	-	-	-	-
CC(C)C1N=C(c2ccc3c(c2)OCO3)CC(c2ccccc2O)N1 (stereo unspecified)	-	-	75.4	-	59.0	-
COc1ccc(/C=N/NC(=O)c2ccc(COc3ccccc3Cl)o2)cc1	-	-	-	-	62	-
Clc1ccc(OCCN2CCCCC2)cc1Cl	-	-	-	-	-	-
COc1ccc(C(O)c2nc(-c3ccc(OC)c(OC)c3)cs2)cc1 (stereo unspecified)	.	.	.	-	.	.
COc1ccc(C(=O)NN)cc1	-	-	-	-	-	-
SMILES	HSP90 inh	HSF1 inh	HSF1 activator	GAA850 FXN act	AHR act	DAX1 inh
C=CCOc1ccc2c(c1)CCC1C2CCC2(C)C(O)C(O)CC12 (stereo unspecified)	.	.	.	-	.	-
Cc1cc(C)cc(N=c2c([N+](=O)[O-])nn(-c3cccc(Cl)c3)n2O)c1	-	-	-	-	69	-
CCCCNC(=O)Nc1ccc(Br)cn1	-	-	-	-	51.8	-
CCCCN(Cc1cc2cc(OC)ccc2[nH]c1=O)C(=O)c1ccco1	-	-	76.5	-	-	-
Cc1cc(NC(=O)CSc2nc3c(cc2C#N)CCC3)no1	-	-	84	-	-	4.7
C[C@@H](C(=O)Nc1ccc2c(c1)OCO2)n1c(=O)[nH]c2ccccc2c1=O	-	-	-	-	-	-
CC1(C)CC(=O)C(C2C3=C(CC(C)(C)CC3=O)OC3=C2C(=O)CC(C)(C)C3)=C(O)C1	-	-	66.8	-	-	-
COc1cccc(Nc2nnc(SCc3nc4ccccc4s3)s2)c1	-	-	-	-	67	-
